We go through 29 compounds from PubChem BioAssay (NCATS).

Each structure is given as a SMILES string. Several values for one entry are separate records, joined by “and”; a condition that tells them apart may be missing. Equal entries are not always repeated. Records with an inconclusive call do not appear. A number with no mark means an inactive call. Activity calls are given as the source filed them. The call rests on the fitted dose curve; in most records, active means well fitted curve in the direction sought with a large enough effect; inconclusive means small, poorly fitted or top-dose-only effect, or another doubt; inactive means no such curve, though single readings can be large; an effect the other way counts as inactive or inconclusive.

Experiment [1] can be described thus: qHTS of pediatric cancer cell lines to identify multiple opportunities for drug repurposing: Primary screen for control Hh wild type fibroblast cells (AID 1347106). Further: nearly all actives have a fitted effect of over 55% in size. Further: potency means the concentration at half of the fitted maximal effect. The method in brief:
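Viability after 48 h compound treatment at 37C, 500-1,000 cells/well, read as ATP luminescence with CellTiter-Glo. Primary screens used 11-point (MIPE, 0.78 nM-46 µM) or 8-point (NPC, 0.59 nM-46 µM) final concentrations; follow-up screens used 11-point dilutions.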

Experiment [2] in a line: qHTS of pediatric cancer cell lines to identify multiple opportunities for drug repurposing: Primary screen for Rh30 cells (AID 1347107). Further: series mostly up to about 46 µM; nearly all actives have a fitted effect of over 75% in size. In short, it runs like this:
(§1)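 Cells (500-1,000/well) rested 5 h, then received compounds for 48 h; metabolically active cells were measured by CellTiter-Glo luminescence. Final concentrations spanned up to 46 µM (MIPE, 11-point) or 0.59 nM-46 µM (NPC, 8-point) in primary screens, 11-point in follow-ups.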

Experiment [3] in a line: qHTS of pediatric cancer cell lines to identify multiple opportunities for drug repurposing: Primary screen for Rh41 cells (AID 1347108). Further: nearly all actives have a fitted effect of over 70% in size. Further: potency means the concentration at half of the fitted maximal effect. In short, it runs like this: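 Cells plated at 500-1,000/well in growth medium, compounds added after 5 h. MIPE tested at 11 points (from 0.78 nM), NPC at 8 points (from 0.59 nM). CellTiter-Glo luminescence after 48 h; concentration-response curves from primary screen.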

The nature of experiment [4]: qHTS of pediatric cancer cell lines to identify multiple opportunities for drug repurposing: Confirmatory screen for NB1643 cells (AID 1347109). Further: potency means the concentration at half of the fitted maximal effect; nearly all actives have a fitted effect of over 45% in size. In short, it runs like this: as §1
Experiment [5] in a line: qHTS of pediatric cancer cell lines to identify multiple opportunities for drug repurposing: Confirmatory screen for SK-N-MC cells (AID 1347111).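 Further: potency means the concentration at half of the fitted maximal effect; cells exposed to compound for 48 h before the readout; nearly all actives have a fitted effect of over 70% in size.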 The method in brief:
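Seed 500-1,000 cells/well; rest 5 h at 37 degrees C. Pin-transfer compounds, 11-point titration. Incubate 48 h. Add CellTiter-Glo, 15 min RT, read luminescence.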

Experiment [6] is described as follows: qHTS of pediatric cancer cell lines to identify multiple opportunities for drug repurposing: Confirmatory screen for BT-12 cells (AID 1347112). Further: nearly all actives have a fitted effect of over 55% in size. Further: potency means the concentration at half of the fitted maximal effect. In short, it runs like this: as §1
Experiment [7] in a line: qHTS of pediatric cancer cell lines to identify multiple opportunities for drug repurposing: Confirmatory screen for LAN-5 cells (AID 1347113). Further: nearly all actives have a fitted effect of over 65% in size. Further: potency means the concentration at half of the fitted maximal effect. In short, it runs like this:
as §1

The nature of experiment [8]: qHTS of pediatric cancer cell lines to identify multiple opportunities for drug repurposing: Confirmatory screen for NB-EBc1 cells (AID 1347115).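 Further: potency means the concentration at half of the fitted maximal effect; cells exposed to compound for 48 h before the viability read; nearly all actives have a fitted effect of over 45% in size.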 The method in brief: as §1
Experiment [9] is described as follows: qHTS of pediatric cancer cell lines to identify multiple opportunities for drug repurposing: Confirmatory screen for SJ-GBM2 cells (AID 1347116). Further: nearly all actives have a fitted effect of over 60% in size. Further: potency means the concentration at half of the fitted maximal effect. The method in brief: (§2)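 Viability measured as metabolically active cells via CellTiter-Glo luminescence following 48 hours of compound exposure, 11-point dilutions in confirmatory testing. 500-1,000 cells/well plated 5 hours before dosing; controls were DMSO and 2.3 µM bortezomib.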

A short description of experiment [10]: qHTS of pediatric cancer cell lines to identify multiple opportunities for drug repurposing: Confirmatory screen for TC32 cells (AID 1347118).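 Further: potency means the concentration at half of the fitted maximal effect; cells exposed to compound for 48 h before the read; nearly all actives have a fitted effect of over 65% in size.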 The method in brief: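 Luminescent ATP read-out (CellTiter-Glo) of metabolically active TC32 cells after 48 h exposure. Concentration-response curves came from 11-point (MIPE, 0.78 nM–46 µM) or 8-point (NPC, 0.59 nM–46 µM) primary titrations; follow-up used 11 points.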

A short description of experiment [11]: qHTS of pediatric cancer cell lines to identify multiple opportunities for drug repurposing: Confirmatory screen for control Hh wild type fibroblast cells (AID 1347121). Further: nearly all actives have a fitted effect of over 70% in size. In short, it runs like this: as §1
Experiment [12] is described as follows: qHTS of pediatric cancer cell lines to identify multiple opportunities for drug repurposing: Confirmatory screen for RD cells (AID 1347124).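 Further: cells exposed to compound for 48 h before viability readout; nearly all actives have a fitted effect of over 65% in size.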 Further: potency means the concentration at half of the fitted maximal effect. In short, it runs like this: as §1
Experiment [13] can be described thus: qHTS of pediatric cancer cell lines to identify multiple opportunities for drug repurposing: Confirmatory screen for Rh18 cells (AID 1347125). Further: nearly all actives have a fitted effect of over 55% in size. The method in brief:
as §1

Experiment [14] in a line: qHTS of pediatric cancer cell lines to identify multiple opportunities for drug repurposing: Confirmatory screen for A673 cells (AID 1347110).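 Further: cells exposed to compound for 48 h before the viability read; nearly all actives have a fitted effect of over 65% in size.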 Further: potency means the concentration at half of the fitted maximal effect. In short, it runs like this:
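A673 cells seeded at 500-1,000 cells/well, rested 5 h, then dosed; primary MIPE 11-point (0.78 nM to 46 µM), NPC (0.59 nM to 46 µM); confirmatory 11-point. CellTiter-Glo luminescence after 48 h.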

The nature of experiment [15]: qHTS of pediatric cancer cell lines to identify multiple opportunities for drug repurposing: Confirmatory screen for DAOY cells (AID 1347114). Further: nearly all actives have a fitted effect of over 65% in size. Further: potency means the concentration at half of the fitted maximal effect. In short, it runs like this: as §2
A short description of experiment [16]: qHTS of pediatric cancer cell lines to identify multiple opportunities for drug repurposing: Confirmatory screen for MG 63 (6-TG R) cells (AID 1347119). Further: potency means the concentration at half of the fitted maximal effect; nearly all actives have a fitted effect of over 55% in size. The method in brief:
as §1

Experiment [17] is described as follows: qHTS of pediatric cancer cell lines to identify multiple opportunities for drug repurposing: Confirmatory screen for U-2 OS cells (AID 1347122). Further: nearly all actives have a fitted effect of over 65% in size. Further: potency means the concentration at half of the fitted maximal effect. The method in brief:
as §1

Experiment [18] in a line: qHTS of pediatric cancer cell lines to identify multiple opportunities for drug repurposing: Confirmatory screen for BT-37 cells (AID 1347117). In short, it runs like this: as §1
A short description of experiment [19]: qHTS of pediatric cancer cell lines to identify multiple opportunities for drug repurposing: Confirmatory screen for Rh41 cells (AID 1347123).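 Further: 48 h compound exposure; nearly all actives have a fitted effect of over 60% in size.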 Further: potency means the concentration at half of the fitted maximal effect. The method in brief: as §1
Experiment [20] can be described thus: qHTS of pediatric cancer cell lines to identify multiple opportunities for drug repurposing: Confirmatory screen for Rh30 cells (AID 1347126). In short, it runs like this: as §1

Take `FC(F)(F)c1cccc(C2=CCN(CCc3ccc4ccccc4c3)CC2)c1`: the Potency result in experiment [1] and in experiment [2] was “inactive” each time.

As for `Cc1cccc(C)c1NC(=O)CN1CCCC1=O`, the Potency result in [1] and in experiment [2] was “inactive” in each case.

Turning to `CCC(COC(=O)c1cc(OC)c(OC)c(OC)c1)(c1ccccc1)N(C)C` (configuration not stated), the Potency result in experiment [1], in experiment [2] and in experiment [3] was “inactive” in each case.

With `CN1CCN(C(=O)O[C@H]2c3nccnc3C(=O)N2c2ccc(Cl)cn2)CC1`, the Potency entry in [1], in experiment [2] and in experiment [3] was “inactive” in each case.

On to `O=C(NC(O)C(Cl)(Cl)Cl)NC(O)C(Cl)(Cl)Cl` (configuration not stated), for which the Potency entry in experiment [1], in experiment [2] and in experiment [3] was “inactive” each time.

In the case of `CCCC1CCCCN1` (configuration not stated), the Potency result in [1], in [2] and in experiment [3] was “inactive” throughout.

As for `NCCc1cc(O)c(O)cc1O`, the Potency result in experiment [1], in [2] and in experiment [3] was “inactive” throughout.

On to `CC(C)(C)NCC(O)c1cc(Cl)c(N)c(Cl)c1` (configuration not stated), for which the Potency result in [1], in [2] and in experiment [3] was “inactive” each time.

Regarding `Cc1ccc2c(c1)C1CN(C)CCC1N2` (configuration not stated), the Potency entry in experiment [1] and in experiment [2] was “inactive” throughout.

In the case of `CCN(C(C)=O)c1cccc(-c2ccnc3c(C#N)cnn23)c1`, the Potency result in [1] and in experiment [2] was “inactive” each time.

On to `C=C1CC[C@@]2(O)[C@H]3Cc4ccc(O)c5c4[C@@]2(CCN3CC2CC2)[C@H]1O5`, for which the Potency entry in experiment [1], in experiment [2] and in experiment [3] was “inactive” each time.

In the case of `NCC(O)c1ccc(O)cc1` (configuration not stated), the Potency entry in experiment [1], in experiment [2] and in experiment [3] was “inactive” throughout.

Take `Cc1cccc(C)c1NC1=NCCCS1`: the Potency result in experiment [1] and in [2] was “inactive” each time.

Regarding `CN1C(=S)CN=C(c2ccccc2)c2cc(Cl)ccc21`, the Potency entry in experiment [1] and in experiment [2] was “inactive” each time.

Take `COc1ccc(C(CN(C)C)C2(O)CCCCC2)cc1` (configuration not stated): the Potency result in experiment [1], in experiment [2] and in experiment [3] was “inactive” throughout.

Consider `CN(C)[C@@H]1C(=O)C(C(N)=O)=C(O)[C@@]2(O)C(=O)C3=C(O)c4c(O)cccc4[C@@](C)(O)[C@H]3C[C@@H]12`, for which the Potency result in [1], in [2] and in experiment [3] was “inactive” throughout.

With `CC(C)=CCOc1c2occc2cc2ccc(=O)oc12`, the Potency entry in experiment [1], in experiment [2] and in experiment [3] was “inactive” in each case.

With `NN=C(N)N`, the Potency result in experiment [1], in experiment [2] and in [3] was “inactive” throughout.

Regarding `CC[N+](CC)(CC)CC`, the Potency result in experiment [1], in experiment [2] and in experiment [3] was “inactive” in each case.

Consider `Cn1c(CCCC(=O)O)nc2cc(N(CCCl)CCCl)ccc21`, for which the Potency result in [1], in experiment [2], in [6], in [7], in [9] and in experiment [11] was “inactive” throughout. In addition, the Potency entry in experiment [12] and in experiment [13] was “inactive” each time. The Potency in experiment [4] was 16.5 µM (active); in [5] it was 3.69 µM (active); in experiment [8] it was 13.1 µM (active); in [10], 4.65 µM (active).

Consider `N[C@@H](Cc1ccc(N(CCCl)CCCl)cc1)C(=O)O`, for which the Potency entry in experiment [1], in experiment [2] and in experiment [11] was “inactive” throughout. In addition, the Potency was 6.57 µM (active) in experiment [4]; 16.5 µM (active) in experiment [14]; 2.61 µM (active) in experiment [5]; 5.22 µM (active) in [7]; 23.3 µM (active) in experiment [15]; 5.85 µM (active) in experiment [8]. For the same compound, the values for the Potency in [9], in experiment [10] and in experiment [16] were 20.8 µM (active), 9.27 µM (active) and 16.5 µM (active), respectively.

For the compound `c1ccc2c(c1)Nc1ccccc1S2`, the Potency result in [1], in experiment [2] and in experiment [3] was “inactive” each time.

In the case of `CCN(CC)CCN1C(=O)CN=C(c2ccccc2F)c2cc(Cl)ccc21`, the Potency result in [1], in experiment [2] and in experiment [3] was “inactive” each time.

Regarding `Cn1cc(C2=C(c3cn(C4CCN(Cc5ccccn5)CC4)c4ccccc34)C(=O)NC2=O)c2ccccc21`, the Potency entry in [1], in experiment [2], in experiment [3], in experiment [6], in experiment [11] and in experiment [17] was “inactive” in each case.

Turning to `Cc1sc2c(c1C)C(c1ccc(Cl)cc1)=N[C@@H](CC(=O)OC(C)(C)C)c1nnc(C)n1-2`, the Potency was 0.743 µM (active) in experiment [3], 1.31 µM (active) in experiment [4], 1.31 µM (active) in experiment [18] and 0.827 µM (active) in experiment [10]. In addition, the Potency entry in [14], in experiment [15], in experiment [9], in experiment [11], in experiment [17] and in experiment [19] was “inactive” throughout.

Consider `C[C@]12CC[C@H]3[C@@H](CCC4=CC(=O)CC[C@@H]43)[C@@H]1CC[C@@H]2OC(=O)CCc1ccccc1`, for which the Potency entry in experiment [1], in [2] and in [3] was “inactive” each time.

Turning to `CCOP(=S)(OCC)Oc1cc(C)nc(C(C)C)n1`, the Potency result in experiment [1], in experiment [2] and in experiment [3] was “inactive” throughout.

For `O=C1NCN(c2ccccc2)C12CCN(CC1COc3ccccc3O1)CC2` (configuration not stated), the Potency result in experiment [1], in experiment [2] and in [3] was “inactive” each time.

`C[C@@H]1O[C@@H](O[C@H]2C[C@@H](O)[C@]3(CO)[C@H]4[C@H](O)C[C@]5(C)[C@@H](C6=CC(=O)OC6)CC[C@]5(O)[C@@H]4CC[C@]3(O)C2)[C@H](O)[C@H](O)[C@H]1O`: the Potency in experiment [1] is 0.0148 µM (active); in [4] it was 369 nM (active) and 585 nM (active); in [14] it was 329 nM (active) and 282 nM (active); in experiment [5] it was 131 nM (active) and 293 nM (active); in [6] it was 131 nM (active) and 147 nM (active); in experiment [7] it was 329 nM (active) and 414 nM (active). Further, the Potency in [15] was 73.7 nM (active) and 56.2 nM (active); in experiment [9] it was 0.261 µM (active); in experiment [18], 65.7 nM (active) and 92.8 nM (active); in experiment [10] it was 92.8 nM (active) and 165 nM (active); in experiment [16], 104 nM (active) and 117 nM (active); in experiment [17], 131 nM (active) and 89.1 nM (active). For the same compound, the Potency is 46.5 nM (active) and 39.8 nM (active) in experiment [19]; 0.117 µM (active) in [12]; 0.165 µM (active) in [20]. Moreover, the Potency result in experiment [2] was “inactive”.
